DAX1 inh-1: DAX1 (NR0B1) inhibition, primary screen; HEK293T StAR-luciferase reporter, SF-1/DAX-1 repression relief; inhibition, % at 6.8 µM; hit rate 1.1% among 370,000; AID 652010;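 active = inhibition above the mean over all tested compounds plus 3 SD, cut at about 3.6% in these data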;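 note: 0% = DAX-1 cells with DMSO and 100% = cells lacking DAX-1 with DMSO; higher inhibition means more luminescence from relief of DAX-1 repression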
hgDAF-12 ag: hgDAF-12 agonism, primary luciferase screen; HEK293 GAL4-hgDAF12 UAS-luciferase reporter, agonist luminescence; normalized to butyrate control; activation, % at 6.8 µM; hit rate 1.8% among 370,000; AID 687014;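 active = activation above a cutoff set at the mean of all screened compounds plus 3 SD, cut at about 10% in these data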;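 note: 0% = DMSO wells and 100% = sodium butyrate wells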
ssDAF12 agonist: activates DAF-12 receptor from parasite S. stercoralis; HEK293 ssDAF-12/GRIP1 lit1-tk-luc reporter, luminescence; % of 3 µM dafachronic acid response; activation, % at 6.8 µM; hit rate 1% among 370,000; AID 652126;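 active = activation above the mean over all tested compounds plus 3 SD, cut at about 0.9% in these data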;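 note: 0% = DMSO-only wells and 100% = 3 µM delta7-dafachronic acid wells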
DAX1 inh-2: inhibitors of human orphan nuclear receptor DAX1 (NR0B1); P51843; HEK293 Gal4-DAX1 luciferase reporter, luminescence; inhibition, % at 6.75 µM; hit rate 0.99% among 340,000; AID 504766;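 active = inhibition above the mean over all tested compounds plus 3 SD, cut at about 4.2% in these data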;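 note: 0% = DAX1-transfected cells with DMSO and 100% = empty-vector control cells with DMSO; inhibition shows as a rise in luminescence from relieved DAX1 repression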
Target sequence (P51843 207-470 limits assumed): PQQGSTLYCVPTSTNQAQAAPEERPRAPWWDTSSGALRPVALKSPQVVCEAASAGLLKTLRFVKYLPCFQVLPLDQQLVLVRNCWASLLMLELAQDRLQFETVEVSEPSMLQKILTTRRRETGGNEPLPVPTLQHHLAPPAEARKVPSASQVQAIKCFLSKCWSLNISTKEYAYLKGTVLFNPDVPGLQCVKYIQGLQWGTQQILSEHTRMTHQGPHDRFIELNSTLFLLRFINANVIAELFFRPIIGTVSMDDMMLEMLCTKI
hcDAF12 agonist: activators of H. contortus DAF-12 nuclear receptor. HEK293 hcDAF-12 lit1-tk-luc reporter, luminescence; 0% DMSO, 100% Δ7-dafachronic acid. activation, % at 6.8 µM. hit rate 1.4% among 370,000. AID 652067;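 active = activation above the mean of all tested compounds plus 3 SD, cut at about 5.5% in these data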;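 note: 100% = response to 3 µM Δ7-dafachronic acid high control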
* = called active by the depositor. Rows were chosen to be rich in hits. Some 4.1% of all compounds tested hit in one or more screens of this group.

`O=C(O)c1ccc(N=Nc2c(O)[nH]c3ccc(Br)cc23)cc1` gave DAX1 inh-1 1.3, hgDAF-12 ag 11.1*, ssDAF12 agonist 0.4, DAX1 inh-2 3.4 and hcDAF12 agonist 5.4.
Screening CCCc1c(C(=O)Nc2ccc(OC)cc2)cnn1-c1ccccc1 returned DAX1 inh-1 0.1, hgDAF-12 ag 3.2, ssDAF12 agonist -0.1, DAX1 inh-2 6.3* and hcDAF12 agonist 2.2.
`O=c1cc(-c2ccc(O)cc2)oc2ccc3ccccc3c12` gave DAX1 inh-1 -3.7, hgDAF-12 ag -11.9, ssDAF12 agonist -1.9, DAX1 inh-2 -3.8 and hcDAF12 agonist -3.3.
Screening N#CC1=C2SC=C(c3ccc(Br)cc3)N2CCCC1=O returned DAX1 inh-1 3.7*, hgDAF-12 ag 11.3*, ssDAF12 agonist -1.1, DAX1 inh-2 4.2 and hcDAF12 agonist 3.3.
Screening Nc1c(C(=O)Nc2ccc3c(c2)OCCO3)nnn1Cc1ccc(F)cc1 returned DAX1 inh-1 4.2*, hgDAF-12 ag 8.8, ssDAF12 agonist 0.0, DAX1 inh-2 -0.1 and hcDAF12 agonist 2.5.
For CN(C)C(=O)c1nc2ccccc2s1 the results were DAX1 inh-1 0.6, hgDAF-12 ag 4.6, ssDAF12 agonist 0.3, DAX1 inh-2 1.7 and hcDAF12 agonist 6.5*.
O=C(COC(=O)CNC(=O)c1ccc(Br)o1)Nc1ccc2c(c1)OCCO2 was read as DAX1 inh-1 -0.2, hgDAF-12 ag -2.8, ssDAF12 agonist -1.4, DAX1 inh-2 -0.4 and hcDAF12 agonist 0.2.
For O=C(Nc1sc2c(c1C(=O)O)CCC2)c1cccs1 the results were DAX1 inh-1 0.5, hgDAF-12 ag 3.6, ssDAF12 agonist -0.8, DAX1 inh-2 1.5 and hcDAF12 agonist 5.7*.
Screening Cc1csc(-c2nc3ccccc3n2C(C)c2nc3ccccc3[nH]2)c1 (centres undefined) returned DAX1 inh-1 0.7, hgDAF-12 ag -1.0, ssDAF12 agonist 0.3 and hcDAF12 agonist 5.7*.
Cc1ccc(S(=O)(=O)NCC(=O)OCc2nnc(-c3ccccc3)o2)cc1 was read as DAX1 inh-1 2.2, hgDAF-12 ag -1.9, ssDAF12 agonist -1.3, DAX1 inh-2 0.4 and hcDAF12 agonist -1.3.
Screening O=C(N/N=C/c1c[nH]c2ccc(Br)cc12)c1ccccn1 returned DAX1 inh-1 1.8, hgDAF-12 ag 16.4*, ssDAF12 agonist -0.3, DAX1 inh-2 3.6 and hcDAF12 agonist 3.0.
Screening Cc1cccc(NC(=S)NC(=O)c2cccs2)n1 returned DAX1 inh-1 0.9, hgDAF-12 ag 6.4, ssDAF12 agonist -0.6, DAX1 inh-2 1.4 and hcDAF12 agonist 3.3.
Screening COc1ccccc1CCn1cnc(-c2ccc(Br)cc2)c1CC(C)C returned DAX1 inh-1 -0.2, hgDAF-12 ag -1.1, ssDAF12 agonist -1.4 and hcDAF12 agonist -0.8.
Screening CSc1sc(C(=O)NN)c2c1C1(CCC2)SCCS1 returned DAX1 inh-1 0.0, hgDAF-12 ag 1.0, ssDAF12 agonist -0.7, DAX1 inh-2 5.8* and hcDAF12 agonist 0.8.
`Cc1nn(-c2ccccc2)c2sc(C(=O)N3CCOCC3)cc12` gave DAX1 inh-1 1.8, hgDAF-12 ag 9.3, ssDAF12 agonist 1.3*, DAX1 inh-2 2.1 and hcDAF12 agonist 6.5*.
For O=C(N[C@H](Cc1ccccc1)C(=O)NCC1CCCO1)[C@H]1O[C@@H](n2ccc(=O)[nH]c2=O)[C@H](O)[C@@H]1O (some centres undefined) the results were DAX1 inh-1 1.1, hgDAF-12 ag 3.1, ssDAF12 agonist -1.1 and hcDAF12 agonist 0.7.
Screening Cc1ccc2nc(-c3ccccn3)c(Nc3ccccc3C)n2c1 returned DAX1 inh-1 -0.2, hgDAF-12 ag -5.8, ssDAF12 agonist -1.4, DAX1 inh-2 0.6 and hcDAF12 agonist -2.8.
`C#CCN1CC(N(C)CCO)CS1(=O)=O` (centres undefined) gave DAX1 inh-1 -0.6, hgDAF-12 ag 2.1, ssDAF12 agonist -0.6 and hcDAF12 agonist 0.0.
`NC(=O)c1ccccc1-c1noc(-c2ccccc2F)n1` gave hgDAF-12 ag 9.0, ssDAF12 agonist -1.1 and hcDAF12 agonist 0.4.
Screening O=C1CSC(c2cccnc2)N1Cc1ccc(Cl)cc1 (centres undefined) returned DAX1 inh-1 0.1, hgDAF-12 ag -1.5, ssDAF12 agonist -1.4, DAX1 inh-2 0.8 and hcDAF12 agonist -0.6.
O=S(=O)(c1ccc(SCCOc2ccc(Cl)cc2)nc1)N1CCCC1 was read as DAX1 inh-1 -0.6, hgDAF-12 ag 1.1, ssDAF12 agonist -0.6, DAX1 inh-2 0.5 and hcDAF12 agonist 0.2.
